This is part of a sample that, as a whole, favours compounds with a hit. Of some 83,000 tested, about 20% had one in any assay.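 Interpretation: 100, growth as untreated; towards 0, rising growth inhibition; 0, no net growth; 0 to -100, cell death. Compounds scoring below 10 were considered active.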 Values without a mark were called inactive. Activity calls are given as the source filed them.
Tests used:
Assay in all cases: NCI-60 one-dose screen, 48 h (100 = growth as untreated, 0 = no growth, -100 = all killed)
Conditions in all cases: 10 µM unless noted
HT29 colon = tested on: HT29 colon
SNB-19 CNS = tested on: SNB-19 CNS
U251 CNS = tested on: U251 CNS
PC-3 prostate = tested on: PC-3 prostate
SK-MEL-5 melanoma = tested on: SK-MEL-5 melanoma
UACC-62 melanoma = tested on: UACC-62 melanoma
LOX IMVI melanoma = tested on: LOX IMVI melanoma
SK-MEL-28 melanoma = tested on: SK-MEL-28 melanoma
SK-MEL-2 melanoma = tested on: SK-MEL-2 melanoma
SN12C renal = tested on: SN12C renal
UO-31 renal = tested on: UO-31 renal
TK-10 renal = tested on: TK-10 renal
ACHN renal = tested on: ACHN renal
CAKI-1 renal = tested on: CAKI-1 renal
A498 renal = tested on: A498 renal
CCRF-CEM leukemia = tested on: CCRF-CEM leukemia
MOLT-4 leukemia = tested on: MOLT-4 leukemia
SR leukemia = tested on: SR leukemia
EKVX NSCLC = tested on: EKVX NSCLC
SNB-75 CNS = tested on: SNB-75 CNS

Row | Compound | growth (HT29 colon) | growth (SNB-19 CNS) | growth (U251 CNS) | growth (PC-3 prostate) | growth (SK-MEL-5 melanoma) | growth (UACC-62 melanoma) | growth (LOX IMVI melanoma) | growth (SK-MEL-28 melanoma) | growth (SK-MEL-2 melanoma) | growth (SN12C renal) | growth (UO-31 renal) | growth (TK-10 renal) | growth (ACHN renal) | growth (CAKI-1 renal) | growth (A498 renal) [%] | growth (CCRF-CEM leukemia) | growth (MOLT-4 leukemia) | growth (SR leukemia) | growth (EKVX NSCLC) | growth (SNB-75 CNS) [%]
1 | COc1cc(C2CC(c3ccc(C)cc3)=NN2C(C)=O)ccc1Oc1ccnc2cc(Cl)ccc12 (stereo unspecified) | 77.1% | 58.1% | 14.7% | 67.9% | 91.1% | 72.5% | 65.6% | 108% | 60.6% | 77.5% | 61.6% | 11.1% | 32.2% | 58.1% | 64.3 | 74.5% | 86.8% | 35.1% |  | 
2 | COc1cc(/C=C/C(=O)N2CCN(C(=O)/C=C/c3ccccc3)CC2)cc(OC)c1OC | 104% | 96.4% | 103% | 93.6% | 106% | 100% | 107% | 110% | 116% | 111% | 77.7% | 108% | 110% | 104% |  | 100% | 87.8% | 78.7% | 121% | 
3 | CCCn1cnc2c1c(=O)n(CCCCC(C)=O)c(=O)n2C | 95.8% | 120% | 95.5% | 99.2% | 104% | 104% | 98.2% | 114% | 108% | 124% | 80.9% | 114% | 101% | 103% |  | 109% | 92% | 87.5% | 108% | 
4 | NC(N)=NN=c1c(=O)c2ccccc2c1=O | -49.4% (active) |  | 72.1% | 78% |  | 103% | -44.9% (active) | 80% | 118% | 16.3% | 64.8% | 110% | 78% | 104% | 78.1 | -27.9% (active) | -33.1% (active) |  | 118% | 
5 | CN=C(NC)N/N=C(C)\C=N\NC(=NC)NC | 104% | 99.4% | 98.8% | 94.8% |  | 97.5% | 109% | 110% | 117% | 96.4% | 83.7% | 127% | 101% | 89.1% | 96.3 | 106% | 101% |  | 101% | 
6 | COc1ccc(C2=NN(C(=O)c3cc(OC)c(OC)c(OC)c3)C(c3ccc(C#N)cc3)C2)cc1OC (stereo unspecified) | -8.4% (active) |  | 21.5% | 31.4% | 17.7% | 43.6% | 33.6% | 65.3% | 35.6% | 53.5% | 18.2% | 31.9% | 44.6% | 5.45% (active) |  | 29.9% | 49.5% |  | 33.4% | 
7 | COc1ccc2c(c1)[nH]c(=O)c1c3cc(OC)c(OC)cc3cn21 |  | 31.3% | -22.4% (active) | -90.8% (active) | -6.64% (active) | 48.9% | 9.3% (active) | 61.1% | 6.58% (active) | 35.6% | 35.1% | 27.1% | 24.7% | -9.25% (active) | 34.4 | -83.5% (active) | 7.2% (active) | 64.9% | 36.9% | 72
8 | O=C1C[C@@H]2/C(=C(O)\C=C\c3ccccc3)C(=O)C=C[C@@H]2O1 | -53.2% (active) | 58.7% |  | 37.8% | 39.7% | -50.7% (active) | -68% (active) | -23.7% (active) |  | -21.8% (active) | -85.9% (active) | 3.39% (active) | -17.7% (active) | -54% (active) |  | 12.5% | 6.97% (active) | 10.2% | 25.6% | 
9 | CC(C)(C)c1ccc(C(O)CCCN2CCC(C(O)(c3ccccc3)c3ccccc3)CC2)cc1 (stereo unspecified) | -92.7% (active) | 4.49% (active) | -85.4% (active) | -4.17% (active) |  | -98.1% (active) | -93.9% (active) |  | -76.1% (active) | 4.51% (active) | -80.9% (active) | -81.7% (active) | -88.2% (active) | 1.36% (active) | 50.3 | -23.6% (active) |  |  | 28.3% | 
10 | Cc1c(C(N)=O)sc2c1C(=O)N(Cc1ccccc1)C1=NN=C(c3ccc(Cl)cc3)CN12 | 34.9% | 52.8% | 29.9% |  | 57% | 25.4% | 17.2% | 72.8% | 66.8% | 61.5% |  | 59.4% | 21.9% | 18.6% | 105 |  |  |  | 62.7% | 
11 | COC(=O)C[C@@H]1CC=CC(=O)/C1=C(O)/C=C/c1ccccc1 | -65.3% (active) | 2.77% (active) | -67.4% (active) | 3.43% (active) | -97.8% (active) | -67.5% (active) | -93.3% (active) | -35.5% (active) | -22% (active) | -41.5% (active) | -80.8% (active) | -23.7% (active) | -83.3% (active) | -82.9% (active) |  | 10.8% | 3.09% (active) | 5.6% (active) | -30.8% (active) | 
12 | Clc1nc(Cl)c2ncn(-c3ccccc3)c2n1 | 43.4% | 103% |  | 95.7% | 78.6% | 69% | 0.438% (active) | 91.1% | 17.8% | 82% | -77.3% (active) | 71.9% | 68.6% | -79.9% (active) |  | 80.3% | 44.2% | 39% |  | 

From PubChem BioAssay (NCI)
